Assay outcomes: PubChem BioAssay, several laboratories
ABHD5 PLIN5 PPI = blocks binding of human ABHD5 to perilipin-5; Q00G26+Q8WTS1; inhibition, % at 4 µM; Split G. princeps luciferase complementation, luminescence, 4 h; 0.78% of 360,000 active; AID 602281;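 active = inhibition above the mean inhibition across every tested compound plus 3 SD, cut at about 22% in these data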
Target sequence (Q00G26 whole entry, looked up): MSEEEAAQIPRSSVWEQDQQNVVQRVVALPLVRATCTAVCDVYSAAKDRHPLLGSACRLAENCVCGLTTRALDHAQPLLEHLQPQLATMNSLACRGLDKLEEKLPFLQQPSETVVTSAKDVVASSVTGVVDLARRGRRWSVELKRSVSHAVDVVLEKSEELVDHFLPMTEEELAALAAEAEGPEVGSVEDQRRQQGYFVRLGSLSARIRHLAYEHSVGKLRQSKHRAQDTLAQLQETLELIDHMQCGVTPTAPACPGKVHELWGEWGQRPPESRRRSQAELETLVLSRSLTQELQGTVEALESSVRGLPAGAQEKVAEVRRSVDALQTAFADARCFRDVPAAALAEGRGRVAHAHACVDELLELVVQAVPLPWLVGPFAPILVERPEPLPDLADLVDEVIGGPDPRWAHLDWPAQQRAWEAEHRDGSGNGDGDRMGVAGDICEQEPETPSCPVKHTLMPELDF
Target sequence (Q8WTS1 whole entry, looked up): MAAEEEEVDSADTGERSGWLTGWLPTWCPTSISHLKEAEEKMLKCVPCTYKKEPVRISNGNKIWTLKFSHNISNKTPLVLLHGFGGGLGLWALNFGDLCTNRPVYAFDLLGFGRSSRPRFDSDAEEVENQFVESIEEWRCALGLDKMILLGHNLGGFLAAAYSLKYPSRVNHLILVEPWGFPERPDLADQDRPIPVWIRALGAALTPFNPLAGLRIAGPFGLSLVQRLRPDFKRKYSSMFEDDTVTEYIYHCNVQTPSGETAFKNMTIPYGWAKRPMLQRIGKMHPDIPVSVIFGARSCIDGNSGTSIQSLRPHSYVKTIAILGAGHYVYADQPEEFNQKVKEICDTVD
Rtt109 Vps75 = inhibitors of Candida albicans Rtt109/Vps75 histone acetyltransferase. Q5AAJ8. purified Rtt109/Vps75, ThioGlo CoA-SH fluorescence, 4 h. inhibition, % at 34.9 µM. 0.16% of 330,000 active. AID 540336;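 active = inhibition of at least 50% in every replicate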
ALR H2O2 inh = blocks human ALR sulfhydryl oxidase activity | P55789 | purified ALR, DTT oxidation, H2O2 HRP-luminol luminescence | inhibition, % (no concentration beside the values) | 3.8% of 290,000 active | AID 485317;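 active = mean replicate inhibition above about 79%, with every replicate also reaching it, limit read from the data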
LANA-H2B inh = blocks KSHV LANA binding to histone H2A/H2B; Q9QR71; cell-free LANA-H2A/H2B peptide, fluorescence polarization; inhibition, % (test concentration not listed); 0.6% of 320,000 active; in the data active = inhibition mostly above about 10%, no sharp cut-off; inactive = mostly below about 6.7%
rCAG RNA binder = molecules binding r(CAG) RNA repeats; r(CAG) RNA repeat, TO-PRO-1 dye displacement fluorescence; inhibition, % at 3 µM; 1.3% of 370,000 active; AID 651821;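 active = inhibition above the plate cutoff, the mean of all test compounds on that plate plus 3 SD, cut at about 35% in these data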;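 also: higher means more dye released from RNA so lower well fluorescence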
PRMT1 FP inh = blocks human protein arginine methyltransferase 1; Q99873; inhibition, % at 2.79 µM; recombinant PRMT1, activity-based probe fluorescence polarization; 1.3% of 370,000 active; AID 652257;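 active = inhibition above about 21% made by adding two undisclosed values, limit read from the data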
Hits are given with their value; ! = a repeat was not active. This is a sample that favours compounds with a hit; in the whole collection about 5.9% have one here.

How did CC(=O)C1=C(O)C(=O)N(c2ccc(Br)cc2)C1c1ccc(Cl)cc1 (stereo not given) do in these assays?
ABHD5 PLIN5 PPI: inactive; Rtt109 Vps75: inactive; ALR H2O2 inh: inactive; LANA-H2B inh: inactive; rCAG RNA binder: inactive; PRMT1 FP inh: inactive

What do the screens show for `CCN(CC)CCN(Cc1cc2cc(C)cc(C)c2[nH]c1=O)C(=S)NCc1ccco1`?
ABHD5 PLIN5 PPI: inactive; Rtt109 Vps75: inactive; ALR H2O2 inh: inactive; LANA-H2B inh: inactive; rCAG RNA binder: inactive; PRMT1 FP inh: inactive

How did CN(Cc1cc(=O)n2ccsc2n1)C1CCCCC1 do in these assays?
ABHD5 PLIN5 PPI: inactive; Rtt109 Vps75: inactive; ALR H2O2 inh: inactive; LANA-H2B inh: inactive; rCAG RNA binder: inactive; PRMT1 FP inh: inactive

Results for CC(C)(C)c1ccc(O)c(N=Cc2cc3c(cc2[N+](=O)[O-])OCO3)c1 ?
ABHD5 PLIN5 PPI: inactive; Rtt109 Vps75: inactive; ALR H2O2 inh: inactive; LANA-H2B inh: inactive; rCAG RNA binder: inactive; PRMT1 FP inh: inactive

What do the screens show for `CCn1c(=O)n(CC)c2cc(N3CCCC3)c(NC(=O)c3cccc(OC)c3)cc21`?
ABHD5 PLIN5 PPI: inactive; Rtt109 Vps75: inactive; ALR H2O2 inh: inactive; LANA-H2B inh: inactive; rCAG RNA binder: inactive; PRMT1 FP inh: inactive

What do the screens show for `CCn1c2ccccc2c2cc(/C=N/n3cn[nH]c3=S)ccc21`?
ABHD5 PLIN5 PPI: inactive; Rtt109 Vps75: inactive; ALR H2O2 inh: 98; LANA-H2B inh: inactive; rCAG RNA binder: inactive; PRMT1 FP inh: inactive

What do the screens show for `COC(=O)[C@@]12CCCCC3=C1N(CCC3)C(=O)[C@H]2CC(=O)N1CCSCC1`?
rCAG RNA binder: inactive; PRMT1 FP inh: inactive

Results for CN(C)C1=NC(=O)/C(=C/c2ccc(-c3ccc(S(N)(=O)=O)cc3)o2)S1 ?
ALR H2O2 inh: inactive; LANA-H2B inh: inactive

What do the screens show for `O=C(Nc1ncc([N+](=O)[O-])s1)c1cccs1`?
ABHD5 PLIN5 PPI: inactive; Rtt109 Vps75: inactive; ALR H2O2 inh: 97!; LANA-H2B inh: inactive; rCAG RNA binder: inactive; PRMT1 FP inh: inactive

How did O=C(NNc1nc2ccccc2nc1C(F)(F)F)c1ccccc1 do in these assays?
ABHD5 PLIN5 PPI: inactive; Rtt109 Vps75: inactive; ALR H2O2 inh: 97.9; LANA-H2B inh: inactive; rCAG RNA binder: inactive; PRMT1 FP inh: inactive

What do the screens show for `O=C(CSc1ccc2nnc(-c3cccnc3)n2n1)Nc1ccc(F)cc1`?
ABHD5 PLIN5 PPI: inactive; Rtt109 Vps75: inactive; ALR H2O2 inh: inactive; LANA-H2B inh: 30.9; rCAG RNA binder: inactive; PRMT1 FP inh: inactive

How did Cn1cccc1C(=O)OCc1csc(-c2ccccc2)n1 do in these assays?
ABHD5 PLIN5 PPI: inactive; Rtt109 Vps75: inactive; ALR H2O2 inh: 96; LANA-H2B inh: inactive; rCAG RNA binder: inactive; PRMT1 FP inh: inactive

How did CC1(C)Cc2cccc(OCC(=O)N3CCN(c4ccccc4F)CC3)c2O1 do in these assays?
ABHD5 PLIN5 PPI: inactive; Rtt109 Vps75: inactive; ALR H2O2 inh: inactive; LANA-H2B inh: inactive; rCAG RNA binder: inactive; PRMT1 FP inh: inactive

Results for Cc1ccc2c(c1)c1nc3ccccc3nc1n2C ?
ABHD5 PLIN5 PPI: inactive; Rtt109 Vps75: inactive; ALR H2O2 inh: inactive; LANA-H2B inh: inactive; rCAG RNA binder: inactive; PRMT1 FP inh: inactive

How did COc1ccccc1CNC(=O)CN1C(=O)NC2(CCCCCC2)C1=O do in these assays?
ABHD5 PLIN5 PPI: inactive; Rtt109 Vps75: inactive; ALR H2O2 inh: inactive; LANA-H2B inh: inactive; rCAG RNA binder: inactive; PRMT1 FP inh: inactive

How did COc1ccc(NC2CCN(C3CC(=O)N(c4ccc(F)c(Cl)c4)C3=O)CC2)cc1 (stereo not given) do in these assays?
ABHD5 PLIN5 PPI: inactive; Rtt109 Vps75: inactive; ALR H2O2 inh: 82.3; LANA-H2B inh: inactive; rCAG RNA binder: inactive; PRMT1 FP inh: inactive

Results for COc1cc(OC)cc(C(=O)N/N=C\c2ccoc2)c1 ?
ABHD5 PLIN5 PPI: inactive; Rtt109 Vps75: inactive; ALR H2O2 inh: inactive; LANA-H2B inh: inactive; rCAG RNA binder: inactive; PRMT1 FP inh: inactive

Results for C[C@]12c3[nH]c4ccccc4c3CCN1C(=O)C(CC(=O)NCc1cccc(C(F)(F)F)c1)C[C@@H]2C(=O)N1CCOCC1 (stereo not given in full) ?
ABHD5 PLIN5 PPI: inactive; Rtt109 Vps75: inactive; ALR H2O2 inh: inactive; LANA-H2B inh: active; rCAG RNA binder: inactive; PRMT1 FP inh: inactive

What do the screens show for `CC(=O)C1C(=O)CC(C)(O)C(C(C)=O)C1c1ccc(N(C)C)cc1` (stereo not given)?
ABHD5 PLIN5 PPI: inactive; Rtt109 Vps75: inactive; ALR H2O2 inh: 98.0; LANA-H2B inh: inactive; rCAG RNA binder: inactive; PRMT1 FP inh: inactive

What do the screens show for `COc1cccc(C(=O)N/N=C(\C)c2ccc(NC(=O)Cc3ccccc3)cc2)c1OC`?
ABHD5 PLIN5 PPI: inactive; Rtt109 Vps75: inactive; ALR H2O2 inh: inactive; LANA-H2B inh: inactive; rCAG RNA binder: inactive; PRMT1 FP inh: inactive

What do the screens show for `CC(C)c1nc(SCC(=O)Nc2ccc(N3CCOCC3)cc2)c2ccccc2n1`?
ABHD5 PLIN5 PPI: inactive; Rtt109 Vps75: active; ALR H2O2 inh: 98.7; LANA-H2B inh: inactive; rCAG RNA binder: inactive; PRMT1 FP inh: inactive

How did COC(=O)C1CN(Cc2ccccc2)CCS(=O)(=O)N1Cc1ccc(C(F)(F)F)cc1 (stereo not given) do in these assays?
rCAG RNA binder: inactive; PRMT1 FP inh: inactive

Results for COc1ccc(C2C(C(C)=O)=C(O)C(=O)N2c2ccc(O)cc2)cc1 (stereo not given) ?
ABHD5 PLIN5 PPI: inactive; Rtt109 Vps75: inactive; ALR H2O2 inh: 88; LANA-H2B inh: inactive; rCAG RNA binder: inactive; PRMT1 FP inh: inactive

Results for CC(C)Nc1nc(Cl)nc(N(C#N)CN2C(=O)c3ccccc3S2(=O)=O)n1 ?
ABHD5 PLIN5 PPI: inactive; Rtt109 Vps75: inactive; ALR H2O2 inh: inactive; LANA-H2B inh: inactive; rCAG RNA binder: inactive; PRMT1 FP inh: inactive

What do the screens show for `Cc1nc2c(C(=O)NCc3ccc4c(c3)OCO4)c[nH]n2c(=O)c1Cl`?
ABHD5 PLIN5 PPI: inactive; Rtt109 Vps75: inactive; ALR H2O2 inh: inactive; LANA-H2B inh: inactive; rCAG RNA binder: 55.1; PRMT1 FP inh: inactive

How did CC1(C)C2CCC1(C)C(OCC[N+](C)(C)CC(=O)OC1CCCCC1)C2 (stereo not given) do in these assays?
ABHD5 PLIN5 PPI: inactive; Rtt109 Vps75: 58; ALR H2O2 inh: inactive; LANA-H2B inh: 27; rCAG RNA binder: inactive; PRMT1 FP inh: inactive

Results for O=C(CSc1c2c(nc3cc(Cl)ccc13)CCCC2)NCCCN1CCOCC1 ?
ABHD5 PLIN5 PPI: inactive; Rtt109 Vps75: inactive; ALR H2O2 inh: 97; LANA-H2B inh: inactive; rCAG RNA binder: inactive; PRMT1 FP inh: inactive

Results for Cc1ccc(N(C)S(=O)(=O)c2nnc(NC(=O)c3ccco3)s2)cc1 ?
ABHD5 PLIN5 PPI: inactive; Rtt109 Vps75: inactive; ALR H2O2 inh: inactive; LANA-H2B inh: inactive; rCAG RNA binder: inactive; PRMT1 FP inh: inactive

What do the screens show for `Cc1ccc(CC(=O)O/N=C(\N)c2cccc([N+](=O)[O-])c2)cc1`?
ABHD5 PLIN5 PPI: inactive; Rtt109 Vps75: inactive; ALR H2O2 inh: inactive; LANA-H2B inh: inactive; rCAG RNA binder: inactive; PRMT1 FP inh: inactive

How did O=C(NCCCO)c1ccc(CSc2nc3ccccc3c(=O)[nH]2)cc1 do in these assays?
ABHD5 PLIN5 PPI: inactive; Rtt109 Vps75: inactive; ALR H2O2 inh: 100; LANA-H2B inh: inactive; rCAG RNA binder: inactive; PRMT1 FP inh: inactive

Results for O=C(CCCn1c(SCC(=O)c2ccc(O)c(O)c2)nc2ccccc2c1=O)NCC1CCCO1 (stereo not given) ?
ABHD5 PLIN5 PPI: inactive; Rtt109 Vps75: inactive; ALR H2O2 inh: 99; LANA-H2B inh: inactive; rCAG RNA binder: inactive; PRMT1 FP inh: inactive

Results for O=c1c(/C=C(\O)c2ccc(F)cc2)nc2ccccc2n1-c1ccccc1 ?
ABHD5 PLIN5 PPI: inactive; Rtt109 Vps75: inactive; ALR H2O2 inh: inactive; LANA-H2B inh: -3.4; rCAG RNA binder: inactive; PRMT1 FP inh: inactive

Results for COc1cccc(-n2c(SC3CCOC3=O)nc3ccccc3c2=O)c1 (stereo not given) ?
ABHD5 PLIN5 PPI: inactive; Rtt109 Vps75: inactive; ALR H2O2 inh: 94.6; LANA-H2B inh: inactive; rCAG RNA binder: inactive; PRMT1 FP inh: inactive
